# LYPLA1 inh: LYPLA1 inhibitors, primary screen, counter-screen for PME1 inhibitor project, biochemical, fluorescence polarization, FP-Rh probe ABPP; AID 2174, 2009; inhibition, % at 5.9 µM; recombinant LYPLA1; 320,000 compounds, 0.16% hits;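 active = inhibition above the mean of all tested compounds plus 3 SD, set per campaign, cut at about 14% in these data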;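 note: inhibitors block serine hydrolase probe labeling of LYPLA1 so polarization falls; 0% = enzyme with DMSO and 100% = wells lacking LYPLA1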
# ZTA counter: counter-screen for EBNA-1 inhibitors: inhibitors of Epstein-Barr virus ZTA. AID 2234. ZTA-DNA binding, fluorescence polarization. inhibition, % at 11 µM. 320,000 compounds, 0.15% hits. P03206; in the data active = inhibition above about 33%
# LYPLA2 inh: LYPLA2 inhibitors, primary screen, counter-screen for PME1 inhibitor project, biochemical, fluorescence polarization, FP-Rh probe ABPP | Acyl-protein thioesterase 2 (Homo sapiens), O95372 | recombinant LYPLA2 | inhibition, % at 5.9 µM | 320,000 compounds, 0.38% hits | AID 2177, 2009;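 active = inhibition above the screen-wide mean plus 3 SD, limit set per campaign, cut at about 26% in these data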;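 note: 0% = LYPLA2 with DMSO and 100% = wells lacking LYPLA2 enzyme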
# EBNA-1 inhibitor: EBNA-1 DNA-binding inhibitors, primary screen, biochemical, fluorescence polarization. 300,000 compounds, 0.34% hits. inhibition, % at 14.8 µM; in the data active = inhibition above about 28%
# GSTO1 inh: inhibitors of recombinant GSTO1, primary screen, counter-screen for RBBP9 inhibitor project, biochemical, fluorescence polarization | activity-based probe fluorescence polarization | inhibition, % at 5.96 µM | 300,000 compounds, 1.1% hits | AID 1974, 2009;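 active = inhibition above the campaign mean inhibition plus 3 SD, cut at about 35% in these data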;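 note: 0% = GSTO1-1 with DMSO and 100% = wells lacking GSTO1-1 enzyme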
# PAD4 FP inh: human PAD4 inhibitors, primary screen, biochemical, fluorescence polarization, 1536-well format; 330,000 compounds, 0.41% hits; AID 485272, 2010; recombinant PAD4, RCA probe fluorescence polarization; inhibition, % at 6.36 µM;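 active = percent inhibition above a cutoff equal to the mean of all tested compounds plus 3 SD, cut at about 15% in these data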;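 note: 0% = PAD4 with RCA probe and DMSO and 100% = probe without PAD4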
# Target sequence (Q9UM07 whole entry, looked up): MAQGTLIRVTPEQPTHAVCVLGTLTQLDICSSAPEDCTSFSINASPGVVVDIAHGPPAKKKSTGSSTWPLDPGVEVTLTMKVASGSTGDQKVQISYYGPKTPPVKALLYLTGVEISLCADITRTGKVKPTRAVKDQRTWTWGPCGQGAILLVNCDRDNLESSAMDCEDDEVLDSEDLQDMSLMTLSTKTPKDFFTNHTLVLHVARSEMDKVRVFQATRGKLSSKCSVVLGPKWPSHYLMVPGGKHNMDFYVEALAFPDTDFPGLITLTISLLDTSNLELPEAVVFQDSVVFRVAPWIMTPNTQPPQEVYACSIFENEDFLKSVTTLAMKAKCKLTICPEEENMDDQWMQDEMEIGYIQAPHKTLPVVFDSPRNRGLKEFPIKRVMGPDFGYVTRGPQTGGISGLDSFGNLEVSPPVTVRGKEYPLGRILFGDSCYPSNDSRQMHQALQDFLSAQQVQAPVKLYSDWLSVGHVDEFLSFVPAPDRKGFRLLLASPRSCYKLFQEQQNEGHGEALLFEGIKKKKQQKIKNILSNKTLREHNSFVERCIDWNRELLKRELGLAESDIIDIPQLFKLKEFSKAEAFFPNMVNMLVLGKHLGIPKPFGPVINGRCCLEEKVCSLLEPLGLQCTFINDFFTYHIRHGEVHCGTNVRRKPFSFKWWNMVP
# LYPLA2 confirm: LYPLA2 inhibitors, retest, confirmation, counter-screen for PME1 inhibitor project, biochemical, fluorescence polarization, FP-Rh probe ABPP | shares compounds with LYPLA2 inh | recombinant LYPLA2 | inhibition, % at 5.9 µM | 1,100 compounds, 72% hits | AID 2232, 2010;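 active = mean inhibition across replicates above the hit cutoff set in the primary screen, cut at about 26% in these data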;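 note: blocked labeling of the enzyme by serine hydrolase FP-Rh probe lowers polarization; 0% = enzyme with DMSO and 100% = wells lacking LYPLA2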
# LYPLA2 gel ABPP: LYPLA2 inhibitors in proteome, late-stage follow-up, gel-based competitive ABPP, fluorescence, assay provider; shares compounds with LYPLA2 inh; rhLYPLA2 in mouse brain proteome, gel ABPP FP-Rh; inhibition, % at 20 µM; 150 compounds, 30% hits;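 active = inhibition of LYPLA2 enzyme probe labeling above about 50%, limit read from the data; inactive = inhibition below that limit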;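 note: loss of FP-Rh probe labeling of the LYPLA2 gel band measured as band density; 0% = DMSO only control band and 100% = blank gel background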
# Active calls of the source: *; · = no result given. Only some compounds are listed: those with a hit (about 1.7% of all), similar ones and a draw of the others.
SMILES,LYPLA1 inh,ZTA counter,LYPLA2 inh,EBNA-1 inhibitor,GSTO1 inh,PAD4 FP inh,LYPLA2 confirm,others
CCN(C(=O)CCN1C(=O)/C(=C/c2ccccc2)SC1=S)C1CCS(=O)(=O)C1 (stereo not drawn),1.6,6.7,-0.6,17.3,7.6,-4.4,·,
O=C(CSc1nc2ccccc2s1)N1CCOCC1,-0.5,-15.6,0.8,-8.8,-5.4,4.1,·,
O=C(CSc1nnc(-c2ccco2)n1-c1ccccc1Cl)Nc1cccc(C(=O)O)c1,1.0,-2.6,-11.4,0.3,2.1,-3.9,·,
COc1ccc(Cl)c2sc(N(CCN(C)C)C(=O)c3ccc4c(c3)OCCO4)nc12,3.1,6.0,4.9,16.6,-0.3,-3.0,·,
O=C(c1ccc([N+](=O)[O-])cc1)N1CCOC12CCN(c1ncc(C(F)(F)F)cc1Cl)CC2,0.6,6.2,38.1*,9.1,5.3,0.6,56.7*,LYPLA2 gel ABPP=8.0
O=C(NNC(=S)NCc1ccc(Cl)cc1)c1ccc2c(c1)OCO2,5.3,3.1,8.1,-5.8,0.6,-4.2,·,
CC(Sc1nc(N)cc(=O)[nH]1)C(=O)Nc1nc2c(s1)CCCC2 (stereo not drawn),-0.9,8.1,-0.9,6.3,-3.6,-3.9,·,
CCCCc1cc(=O)oc2cc(OCC(=O)Nc3cccnc3)c(Cl)cc12,3.3,7.2,27.6*,4.0,-5.5,-2.9,14.1,
Cc1cccc(NC(=O)CSc2ncnc3c2oc2ccccc23)c1,-1.9,9.8,-1.4,-0.5,-3.0,-0.4,·,
O=C(CN1C(=O)S/C(=C\c2ccc(O)cc2)C1=O)c1ccccc1,-7.1,-3.7,34.9*,-12.1,7.4,-2.5,32.9*,
O=C(c1ccc(N2CCN(C(=O)c3ccc(F)c(F)c3)CC2)cc1)c1cccc(F)c1,-3.6,-5.5,32.1*,1.5,-6.4,-0.5,33.2*,
COc1ccc(/C=C2\SC(=O)N(CC(=O)Nc3ccc(F)cc3)C2=O)cc1O,-14.3,-12.3,48.6*,1.4,-6.7,7.8,53.6*,LYPLA2 gel ABPP=50.0*
CCOC(=O)C1=C(COC(=O)CCOc2ccccc2C)NC(=O)NC1C (stereo not drawn),-0.6,-13.0,8.8,-1.7,4.8,7.5,·,
O=C(NCCN1CCOCC1)c1ccc(Cl)cc1O,0.0,5.3,-1.3,15.3,6.7,3.3,·,
Cc1ccccc1-c1nc(CN(Cc2c(C)nn(C)c2C)C2CC2)c(C)o1,-4.1,6.1,-2.3,1.3,6.7,0.2,·,
Cc1ccc(C(=O)N2CC(=O)Nc3ccc(F)cc3C2c2ccc(F)cc2)cc1[N+](=O)[O-] (stereo not drawn),-1.7,8.7,33.8*,1.1,1.0,-3.2,29.8*,
O=C(Oc1ccc(Cl)cc1)c1ccc(N2CCOCC2)c([N+](=O)[O-])c1,3.7,-9.2,33.2*,-3.2,0.3,4.3,28.1*,
COc1ccccc1-n1cc(C(=O)NCC(=O)N2CCN(c3ccccc3)CC2)c2ccccc2c1=O,4.4,-3.7,36.6*,0.2,-1.3,-1.2,26.8*,
NC(=O)CC(NC(=O)c1ccccc1)c1ccc(N2CCN(c3ccc(F)cc3)CC2)c([N+](=O)[O-])c1 (stereo not drawn),-3.7,-15.1,27.1*,-2.1,4.7,-3.8,33.1*,
CC(=O)c1ccc(S(=O)(=O)N2CCN(CCOc3ccc(Br)cc3)CC2)cc1,3.2,-0.6,37.3*,·,·,-1.7,37.0*,
CCOC(=O)Cc1csc(NC(=O)NC2(C(F)(F)F)Oc3ccccc3O2)n1,2.2,-15.0,-1.1,4.9,22.3,-2.2,·,
O=[N+]([O-])c1ccc(Oc2ccc(/C=N/O)cc2)nc1,5.1,8.8,40.5*,-3.4,10.2,1.1,26.4*,
COc1ccc(C(=O)c2coc3c2C(=O)C(=O)c2ccccc2-3)cc1,1.7,2.9,3.5,6.8,23.8,-10.9,·,

# High-throughput results (PubChem)
